Results taken from paper PMC11574364.

Legend:
Test in all cases: protein domain microarray probed with biotinylated miRNA; Domain array: 20 mM Tris-HCl pH 7.4, 200 mM KCl, 0.2 mM EDTA, 0.05% NP40, 2 ug/ul heparin, overnight 4 C. ORF array: PBS pH 7.0 with RNase inhibitor, 100 ng RNA; high values mean tight binding
Details in all cases: ssRNA
DAZ4 = molecular target: T1, DAZ4 (Homo sapiens, UniProt Q86SG3)
T1 sequence: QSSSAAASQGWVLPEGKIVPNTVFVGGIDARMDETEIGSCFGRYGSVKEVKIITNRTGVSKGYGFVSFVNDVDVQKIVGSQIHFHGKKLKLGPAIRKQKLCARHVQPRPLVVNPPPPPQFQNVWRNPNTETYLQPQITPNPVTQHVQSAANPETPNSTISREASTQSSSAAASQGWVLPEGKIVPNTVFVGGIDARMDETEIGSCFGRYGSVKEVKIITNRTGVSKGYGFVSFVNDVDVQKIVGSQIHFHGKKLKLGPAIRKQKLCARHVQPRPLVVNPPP

hnRNP-M(1-2) = molecular target: T2, hnRNP-M(1-2) (Homo sapiens, UniProt P52272)
T2 sequence: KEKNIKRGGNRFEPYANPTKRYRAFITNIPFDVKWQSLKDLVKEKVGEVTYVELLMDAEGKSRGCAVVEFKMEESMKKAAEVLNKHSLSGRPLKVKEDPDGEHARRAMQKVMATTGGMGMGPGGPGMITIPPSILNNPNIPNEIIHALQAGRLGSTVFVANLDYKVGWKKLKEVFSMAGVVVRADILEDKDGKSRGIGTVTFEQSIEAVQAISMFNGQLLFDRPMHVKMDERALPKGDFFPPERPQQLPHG

hnRNP-A3 = hnRNP-A3 (Homo sapiens, UniProt P51991)
Chain of hnRNP-A3 (P51991 15-225): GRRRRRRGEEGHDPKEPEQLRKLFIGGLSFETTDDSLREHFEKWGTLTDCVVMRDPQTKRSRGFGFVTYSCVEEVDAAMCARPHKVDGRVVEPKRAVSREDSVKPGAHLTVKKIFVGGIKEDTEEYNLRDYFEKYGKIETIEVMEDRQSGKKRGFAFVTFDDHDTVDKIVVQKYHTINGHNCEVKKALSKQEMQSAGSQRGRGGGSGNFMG

LARP7(2) = molecular target: T3, LARP7(2) (Homo sapiens, UniProt Q4G0J3)
T3 sequence: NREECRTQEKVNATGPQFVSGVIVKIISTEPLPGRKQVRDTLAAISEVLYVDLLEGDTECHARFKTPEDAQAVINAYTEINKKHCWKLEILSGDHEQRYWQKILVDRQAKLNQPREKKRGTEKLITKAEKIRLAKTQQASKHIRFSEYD

eIF3-delta = eIF3-delta (Homo sapiens, UniProt O75821)
Chain of eIF3-delta (O75821 220-320, stated change not applied): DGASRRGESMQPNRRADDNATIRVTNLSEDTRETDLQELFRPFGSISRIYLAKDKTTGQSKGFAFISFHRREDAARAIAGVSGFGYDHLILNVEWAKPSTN

DAZ1 = molecular target: T4, DAZ1 (Homo sapiens, UniProt Q9NQZ3)
T4 sequence: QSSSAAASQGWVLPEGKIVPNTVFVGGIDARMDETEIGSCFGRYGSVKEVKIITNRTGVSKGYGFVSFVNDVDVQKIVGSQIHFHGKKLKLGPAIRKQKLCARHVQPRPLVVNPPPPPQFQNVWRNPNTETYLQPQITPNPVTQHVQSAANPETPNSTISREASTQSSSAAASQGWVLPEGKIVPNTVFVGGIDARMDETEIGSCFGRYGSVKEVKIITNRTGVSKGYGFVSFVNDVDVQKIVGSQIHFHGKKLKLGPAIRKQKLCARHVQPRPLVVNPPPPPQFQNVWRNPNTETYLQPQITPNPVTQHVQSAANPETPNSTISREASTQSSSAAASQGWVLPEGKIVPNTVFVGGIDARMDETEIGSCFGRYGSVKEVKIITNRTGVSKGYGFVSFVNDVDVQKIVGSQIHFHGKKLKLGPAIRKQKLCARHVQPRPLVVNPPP

G3BP-1 = G3BP-1 (Homo sapiens, UniProt Q13283)
Chain of G3BP-1 (Q13283 320-435): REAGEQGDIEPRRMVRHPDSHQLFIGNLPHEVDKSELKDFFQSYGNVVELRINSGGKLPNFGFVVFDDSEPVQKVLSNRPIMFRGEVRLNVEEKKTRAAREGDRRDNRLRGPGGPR

hnRNP-A1 = hnRNP-A1 (Homo sapiens, UniProt P09651)
Chain of hnRNP-A1 (P09651 1-205): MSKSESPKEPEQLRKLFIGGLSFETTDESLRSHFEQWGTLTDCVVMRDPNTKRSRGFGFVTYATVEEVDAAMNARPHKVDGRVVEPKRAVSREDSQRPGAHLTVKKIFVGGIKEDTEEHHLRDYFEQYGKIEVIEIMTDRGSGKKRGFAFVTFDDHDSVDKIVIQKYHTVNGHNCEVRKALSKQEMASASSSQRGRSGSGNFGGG

hnRNP-R = molecular target: T5, hnRNP-R (Homo sapiens, UniProt O43390)
T5 sequence: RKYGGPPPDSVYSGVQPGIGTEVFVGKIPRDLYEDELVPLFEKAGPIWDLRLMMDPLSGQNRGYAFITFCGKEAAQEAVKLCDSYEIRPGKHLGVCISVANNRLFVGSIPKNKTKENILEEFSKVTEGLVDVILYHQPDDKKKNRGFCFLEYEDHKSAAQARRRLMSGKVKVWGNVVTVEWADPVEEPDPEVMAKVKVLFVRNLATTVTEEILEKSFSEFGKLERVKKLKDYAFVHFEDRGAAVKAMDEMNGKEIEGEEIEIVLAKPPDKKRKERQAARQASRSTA

LKAP = molecular target: T6, LKAP (Homo sapiens, UniProt Q9Y4F3)
T6 sequence: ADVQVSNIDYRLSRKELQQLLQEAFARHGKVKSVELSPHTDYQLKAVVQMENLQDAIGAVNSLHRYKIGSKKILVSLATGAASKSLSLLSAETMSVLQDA

Sequence	binding signal (DAZ4) [fluorescence intensity]	binding signal (hnRNP-M(1-2)) [fluorescence intensity]	binding signal (hnRNP-A3) [fluorescence intensity]	binding signal (LARP7(2)) [fluorescence intensity]	binding signal (eIF3-delta) [fluorescence intensity]	binding signal (DAZ1) [fluorescence intensity]	binding signal (G3BP-1) [fluorescence intensity]	binding signal (hnRNP-A1) [fluorescence intensity]	binding signal (hnRNP-R) [fluorescence intensity]	binding signal (LKAP) [fluorescence intensity]
UAGCUUAUCAGACUGAUGUUGA	570 ± 34.9	584 ± 19	80.5 ± 23	66.2 ± 4.35	20.5 ± 2.47	550 ± 15.3	219 ± 29.7			
UGAGGUAGUAGGUUGUAUAGUU	215 ± 41.8	581.3 ± 5.61	952 ± 63	179 ± 11.7	80.4 ± 7.03	193 ± 22.1	286 ± 21.3	22 ± 6.92	109 ± 5.8	
UGAGGUAGUAGGUUGUGUGGUU	843.32 ± 0.516	1470 ± 31	1660 ± 31.6	632 ± 5.09	338 ± 7.23	709 ± 20.1	1380 ± 17	77.3 ± 27.2	693 ± 1.68	91.94 ± 0.665
CAGUGCAAUGAUGAAAGGGCAU	178.74 ± 0.0495	946.9 ± 2.02	1370 ± 25	288 ± 8.61	113 ± 14	153 ± 10.6	1860 ± 70.5	40.7 ± 3.35	113 ± 6.25	37.5 ± 1.56
AGAGGUAGUAGGUUGCAUAGUU	934 ± 29.1	1710 ± 32.8	2440 ± 28.8	400 ± 39.4	231 ± 8.61	814 ± 10.2	1220 ± 45.7	62.9 ± 11.7	362 ± 6.89	41.4 ± 3.31
UGAGGUAGUAGGUUGUAUGGUU	778 ± 25.6	1452 ± 3.71	1730 ± 33.6	511 ± 8.38	262 ± 21.2	673 ± 9.53	1240 ± 13.5	74.6 ± 1.05	666 ± 24.3	65.2 ± 2.55
